Laboratory results taken from PubChem BioAssay (NCI).
This is part of a sample that, as a whole, favours compounds with a hit. Of some 83,000 tested, about 20% had one in any assay.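 A percent growth of 40 corresponds to 60% growth inhibition; 0 means no net growth; -100 means all cells died. Active threshold: below 10.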 Activity calls are given as the source filed them.

System: HL-60(TB) leukemia
Test: NCI-60 one-dose screen, 48 h (100 = growth as untreated, 0 = no growth, -100 = all killed)
Details: 10 µM unless noted

| SMILES | growth |
| --- | --- |
| CCC(C)C(N)C(=O)NC(CC(C)C)C(=O)N1CCCC1C(=O)NC(Cc1c[nH]c2ccccc12)C(=O)NC(CCCCN)C(=O)NC(Cc1c[nH]c2ccccc12)C(=O)N1CCCC1C(=O)NC(Cc1c[nH]c2ccccc12)C(=O)NC(Cc1c[nH]c2ccccc12)C(=O)N1CCCC1C(=O)NC(Cc1c[nH]c2ccccc12)C(=O)NC(CCCNC(=N)N)C(=O)NC(CCCNC(=N)N)C(N)=O (stereo not given) | -2.6% (active) |
| S=C(NCc1ccccc1)NCc1ccccc1 | 84.7% (inactive) |
| Cc1cc(C(N)=O)cc(C)c1C(=O)OCCCl | 106% (inactive) |
| Cn1cc(-c2csc(-c3cn(C)c4ccc(F)cc34)n2)c2cnccc21 | -44.8% (active) |
| O=C(NCCCN1CCCCC1)c1ccc(-c2nc3ccc4[nH]ncc4c3c3c2CCCC3)cc1 | 93.4% (inactive) |
| COc1ccc(OC)c(/C=C2\Oc3cc(OCCN4CCCC4)ccc3C2=O)c1 | 69.2% (inactive) |
| CN(C)C(=O)OCc1nc2c(N3CCOCC3)nc(-c3ccccc3)nc2n1C | -29.2% (active) |
| CC1(O)OC(COc2ccc(Cl)cc2)COC1O (stereo not given) | 105% (inactive) |
| Cc1nc(Nc2ccc(NC(=S)Nc3ccccc3)cc2)nc2nc(Nc3ccc(S(=O)(=O)O)cc3)[nH]c(=O)c12 | 132% (inactive) |
| COc1cc(NCCN(CC(C)C)CC(C)C)c2ncc(C)cc2c1 | 88.2% (inactive) |
| CCOC(=O)C1=C(C(=O)c2ccccc2)C(c2cccc([N+](=O)[O-])c2)C(C(=O)c2ccccc2)=C(C(=O)OCC)N1 | 66.8% (inactive) |
| Cn1cc(NC(=O)Nc2cc(C(=O)O)n(C)c2)cc1C(=O)O | 90.1% (inactive) |
| Cc1nc(Nc2ccccn2)sc1C(=O)/C=C/c1ccc(Br)cc1 | 41.7% (inactive) |
| COc1c(OCCCN2CCOCC2)ccc2c3n(c(=NC(=O)c4cnc(N)nc4)nc12)CCN3 | 11.3% (inactive) |
| C#Cc1cccc(Nc2ncnc3cc(OCCOC)c(OCCOC)cc23)c1 | 49.2% (inactive) |
| CC1=C(/C=C/C(C)=C/C=C(C(=O)O)\C(C)=C\C(=O)O)C(C)(C)CCC1 | 85.3% (inactive) |
| Cn1c(/C=C/[N+](=O)[O-])cc2ccccc21 | 53.4% (inactive) |
| CCN(CC)CCOC(COc1cc(C)cc(C)c1)COc1cc(C)cc(C)c1 | 20.3% (inactive) |
| Nc1cc2c(cc1Br)-c1c(C(=O)O)cccc1C2O (stereo not given) | 77.8% (inactive) |
| COc1cc2c(C#N)n3c(c2cc1OC)C(=O)C(c1ccccc1)Oc1ccccc1-3 (stereo not given) | 61.1% (inactive) |

| SMILES | growth |
| --- | --- |
| Cc1cccc(NC(=O)[C@@H]2c3ccccc3C(=O)N(c3ccc(Cl)cc3)[C@H]2c2ccc(Cl)cc2)n1 | 36.2% (inactive) |
| FC(F)(F)c1ccc(CNc2ccc(Cc3c[nH]c4ncc(Cl)cc34)cn2)cn1 | 4.54% (active) |
| O=S(=O)(NCCNc1nccc(-c2c(-c3ccc(F)cc3)nc3sccn23)n1)c1ccc(F)cc1 | 117% (inactive) |
| Cn1cc(-c2csc(-c3c[nH]c4ccc(F)cc34)n2)c2ccnc(Cl)c21 | 72% (inactive) |
| C=CCn1c(C)nc2cc(Nc3nc(Cl)nc4ccccc34)ccc21 | 84.1% (inactive) |
| COc1ccccc1N1CCN(C(CNS(=O)(=O)c2ccc(Cl)cc2)c2cccnc2)CC1 (stereo not given) | 66.1% (inactive) |
| O=S(=O)(NCCNc1nccc(-c2c(-c3cccc(F)c3)nc3sccn23)n1)c1ccc(Cl)cc1 | 95.9% (inactive) |
| CCOC(=O)/C(C#N)=C\c1c[nH]c2ccccc12 | 104% (inactive) |
| O=C(O)C(=Cc1c2ccccc2cc2ccccc12)C(=O)O | 110% (inactive) |
| Clc1ccc(I)c2ccccc12 | 98.1% (inactive) |
| CC1(C)CC[C@]2(C(=O)O)CC[C@]3(C)[C@H](CC[C@@H]4[C@@]5(C)CCC(=O)C(C)(C)[C@@H]5CC[C@]43C)[C@H]2[C@H]1OC(=O)C(F)(F)F | -23.4% [100 µM] (active) |
| COc1cc2oc(-c3cccc(C(=O)Nc4ccc(Cl)cc4)c3)cc(=O)c2c(OC)c1OC | -11.1% (active) |
| COc1cc2cc(Oc3ccc(NC(=O)Nc4cc(C(F)(F)F)cc(C(F)(F)F)c4)cc3)c(C)nc2cc1OCCN1CCCCC1 | -2.13% (active) |
| COc1cc(NC(=O)CCSc2nc3ccc(C)cc3c(=O)n2Cc2ccccc2)cc(OC)c1OC | 116% (inactive) |
| O=C1CCC(C(=O)NN(c2ccccc2)c2ccccc2)N1 (stereo not given) | -18.8% (active) |
| [2H]C([2H])([2H])Oc1ccc(F)cc1/C=C/C(=O)/C=C(/C=C/c1cc(F)ccc1OC([2H])([2H])[2H])OB(F)F | 30.1% (inactive) |
| Cc1ncc(C(=O)Nc2ccc(CN3CCN(C)CC3)c(C(F)(F)F)c2)cc1C#Cc1cnc(N)c2cnccc12 | 16.1% (inactive) |
| O=C1Nc2ccccc2/C1=C/c1ccc[nH]1 | 103% (inactive) |
| CC1(C)CC(=O)C2=C(C1)C(c1ccc(Cl)cc1)n1ncc(C#N)c1N2 (stereo not given) | 97.9% (inactive) |
| O=C1Nc2ccc(Cl)cc2/C1=N/c1nc(-c2ccc(Cl)cc2)cs1 | -32.4% (active) |
